Consider 23 sequences from publication PMC11006913.

Changes are numbered by the printed parent chain.

Common to all, as to assay: PBM; 200 nM protein, PBS
Details in all cases: dsDNA, one strand shown

For assay [1], the target named is HOXA2 (Homo sapiens, UniProt O43364 129-215, R185T).
Assay [2] addresses ALX1 (Homo sapiens, UniProt Q15699 118-204, L144V).
Assay [3] deals with HOXA2 (Homo sapiens, UniProt O43364 129-215, R185K).
The target in assay [4] is ALX1 (Homo sapiens, UniProt Q15699 118-204, L144R).
Assay [5] concerns the target HOXA2 (Homo sapiens, UniProt O43364 129-215, Y150S).
Assay [6] deals with NKX3-2 (Homo sapiens, UniProt P78367 192-278, P234S).
Assay [7] deals with ALX1 (Homo sapiens, UniProt Q15699 118-204).
Assay [8] concerns the target HOXA2 (Homo sapiens, UniProt O43364 129-215).
The target in assay [9] is NKX3-2 (Homo sapiens, UniProt P78367 192-278).
Assay [10] concerns the target T1, SIX6 (Homo sapiens, UniProt O95475 114-200, T165G).
T1 sequence: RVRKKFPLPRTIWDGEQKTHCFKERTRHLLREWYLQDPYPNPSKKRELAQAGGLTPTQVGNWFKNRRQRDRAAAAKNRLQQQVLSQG

Assay [11] has as its target T2, SIX6 (Homo sapiens, UniProt O95475 114-200, T165A).
T2 sequence: T1 sequence with G52A

Another assay addresses T3, NKX2-6 (Homo sapiens, UniProt A6NCS4 118-204, R150C).
T3 sequence: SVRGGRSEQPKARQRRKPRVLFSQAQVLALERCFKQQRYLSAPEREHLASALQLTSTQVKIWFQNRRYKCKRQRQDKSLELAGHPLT

The target in assay [12] is PROP1 (Homo sapiens, UniProt O75360 56-141).
Assay [13] concerns the target PROP1 (Homo sapiens, UniProt O75360 56-141, R99H).
Assay [14] concerns the target PROP1 (Homo sapiens, UniProt O75360 56-141, F88S).
The target in a further assay is HESX1 (Homo sapiens, UniProt Q9UBX0 95-180).
The target in assay [15] is HOXD13 (Homo sapiens, UniProt P35453 263-343, T313R).
Assay [16] addresses HOXD13 (Homo sapiens, UniProt P35453 263-343).
Assay [17] concerns the target HOXD13 (Homo sapiens, UniProt P35453 263-343, T313A).
The target of the next assay is MSX2 (Homo sapiens, UniProt P35548 130-214, R199I).
Assay [18] deals with VAX1 (Homo sapiens, UniProt Q5SQQ9 86-172).
Assay [19] has as its target VAX1 (Homo sapiens, UniProt Q5SQQ9 86-172, T142I).
The target of assay [20] is VAX1 (Homo sapiens, UniProt Q5SQQ9 86-172, K157R).
VAX1 (Homo sapiens, UniProt Q5SQQ9 86-172, K157R), sequence (Q5SQQ9 86-172 K157R): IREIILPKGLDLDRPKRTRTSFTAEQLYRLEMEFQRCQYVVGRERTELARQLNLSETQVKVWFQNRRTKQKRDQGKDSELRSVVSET

HOXA2 (Homo sapiens, UniProt O43364 129-215, R185K), sequence (O43364 129-215 R185K): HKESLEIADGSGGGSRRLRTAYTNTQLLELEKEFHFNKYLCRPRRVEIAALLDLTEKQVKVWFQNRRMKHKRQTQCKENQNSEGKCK
HOXA2 (Homo sapiens, UniProt O43364 129-215, R185T), sequence (O43364 129-215 R185T): as the sequence (O43364 129-215 R185K) above, with K57T counted along it
HOXA2 (Homo sapiens, UniProt O43364 129-215), sequence (O43364 129-215): as the sequence (O43364 129-215 R185K) above, with K57R counted along it
HOXA2 (Homo sapiens, UniProt O43364 129-215, Y150S), sequence (O43364 129-215 Y150S): as the sequence (O43364 129-215 R185K) above, with Y22S, K57R counted along it
HESX1, sequence (Q9UBX0 95-180): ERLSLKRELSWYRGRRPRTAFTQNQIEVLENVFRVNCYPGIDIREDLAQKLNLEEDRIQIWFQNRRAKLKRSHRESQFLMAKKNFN
ALX1 (Homo sapiens, UniProt Q15699 118-204, L144V), sequence (Q15699 118-204 L144V): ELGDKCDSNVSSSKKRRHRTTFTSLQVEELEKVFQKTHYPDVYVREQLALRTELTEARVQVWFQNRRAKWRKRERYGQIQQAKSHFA
HOXD13 (Homo sapiens, UniProt P35453 263-343), sequence (P35453 263-343): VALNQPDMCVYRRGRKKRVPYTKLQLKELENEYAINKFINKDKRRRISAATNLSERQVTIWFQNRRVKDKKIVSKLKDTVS
HOXD13 (Homo sapiens, UniProt P35453 263-343, T313A), sequence (P35453 263-343 T313A): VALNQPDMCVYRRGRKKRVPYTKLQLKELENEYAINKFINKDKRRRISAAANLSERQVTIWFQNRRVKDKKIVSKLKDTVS
NKX3-2 (Homo sapiens, UniProt P78367 192-278, P234S), sequence (P78367 192-278 P234S): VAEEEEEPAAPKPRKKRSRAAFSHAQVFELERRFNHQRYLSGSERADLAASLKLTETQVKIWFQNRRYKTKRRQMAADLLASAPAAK
VAX1 (Homo sapiens, UniProt Q5SQQ9 86-172, T142I), sequence (Q5SQQ9 86-172 T142I): as the sequence (Q5SQQ9 86-172 K157R) above, with T57I, R72K counted along it
PROP1 (Homo sapiens, UniProt O75360 56-141), sequence (O75360 56-141): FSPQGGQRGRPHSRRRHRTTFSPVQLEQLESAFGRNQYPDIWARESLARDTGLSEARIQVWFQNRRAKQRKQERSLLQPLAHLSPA
PROP1 (Homo sapiens, UniProt O75360 56-141, F88S), sequence (O75360 56-141 F88S): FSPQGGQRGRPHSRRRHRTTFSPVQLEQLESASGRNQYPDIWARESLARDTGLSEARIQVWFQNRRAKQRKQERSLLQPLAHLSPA
ALX1 (Homo sapiens, UniProt Q15699 118-204, L144R), sequence (Q15699 118-204 L144R): as the sequence (Q15699 118-204 L144V) above, with V27R counted along it
ALX1 (Homo sapiens, UniProt Q15699 118-204), sequence (Q15699 118-204): as the sequence (Q15699 118-204 L144V) above, with V27L counted along it
VAX1 (Homo sapiens, UniProt Q5SQQ9 86-172), sequence (Q5SQQ9 86-172): as the sequence (Q5SQQ9 86-172 K157R) above, with R72K counted along it
HOXD13 (Homo sapiens, UniProt P35453 263-343, T313R), sequence (P35453 263-343 T313R): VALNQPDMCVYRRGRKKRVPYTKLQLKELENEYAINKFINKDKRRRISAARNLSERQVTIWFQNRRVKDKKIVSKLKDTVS
NKX3-2 (Homo sapiens, UniProt P78367 192-278), sequence (P78367 192-278): as the sequence (P78367 192-278 P234S) above, with S43P counted along it
MSX2, sequence (P35548 130-214 R199I): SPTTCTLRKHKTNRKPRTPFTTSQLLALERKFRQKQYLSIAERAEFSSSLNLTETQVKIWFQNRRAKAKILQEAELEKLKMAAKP
PROP1 (Homo sapiens, UniProt O75360 56-141, R99H), sequence (O75360 56-141 R99H): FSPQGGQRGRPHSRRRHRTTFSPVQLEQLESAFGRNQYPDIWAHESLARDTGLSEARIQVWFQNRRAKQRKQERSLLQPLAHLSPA

GACCGCCC: the binding signal with HOXA2 [1] is 7.33 upbm affinity estimate (log intensity, higher = more binding, comparable within an allelic series); with ALX1 [2], 6.66 upbm affinity estimate (log intensity, higher = more binding, comparable within an allelic series); with HOXA2 [3] it was 10.1 upbm affinity estimate (log intensity, higher = more binding, comparable within an allelic series); with ALX1 [4], 6.49 upbm affinity estimate (log intensity, higher = more binding, comparable within an allelic series); with HOXA2 [5] it was 10.4 upbm affinity estimate (log intensity, higher = more binding, comparable within an allelic series); with NKX3-2 [6] it was 10.5 upbm affinity estimate (log intensity, higher = more binding, comparable within an allelic series). Further, the binding signal in the assay with ALX1 [7] was 6.57 upbm affinity estimate (log intensity, higher = more binding, comparable within an allelic series); in the assay with HOXA2 [8] it was 7.29 upbm affinity estimate (log intensity, higher = more binding, comparable within an allelic series); with NKX3-2 [9] it was 10.5 upbm affinity estimate (log intensity, higher = more binding, comparable within an allelic series).
Turning to AGGTGTGA, the binding signal in the assay with SIX6 [10] was 10.5 upbm affinity estimate (log intensity, higher = more binding, comparable within an allelic series).
Turning to CCGACACC, the binding signal is 10.4 upbm affinity estimate (log intensity, higher = more binding, comparable within an allelic series) with SIX6 [10] and 10.3 upbm affinity estimate (log intensity, higher = more binding, comparable within an allelic series) with SIX6 [11].
Turning to CCCCCACG, the binding signal was 6.91 upbm affinity estimate (log intensity, higher = more binding, comparable within an allelic series) in the assay with HOXA2 [1]; 9.26 upbm affinity estimate (log intensity, higher = more binding, comparable within an allelic series) in the assay with NKX2-6; 9.95 upbm affinity estimate (log intensity, higher = more binding, comparable within an allelic series) with HOXA2 [3]; 6.48 upbm affinity estimate (log intensity, higher = more binding, comparable within an allelic series) in the assay with PROP1 [12]; 6.59 upbm affinity estimate (log intensity, higher = more binding, comparable within an allelic series) in the assay with PROP1 [13]; 6.32 upbm affinity estimate (log intensity, higher = more binding, comparable within an allelic series) in the assay with PROP1 [14]. The binding signal in the assay with HOXA2 [5] was 10.4 upbm affinity estimate (log intensity, higher = more binding, comparable within an allelic series); with HOXA2 [8] it was 6.93 upbm affinity estimate (log intensity, higher = more binding, comparable within an allelic series).
As for ACGATCAA, in the assay with HESX1, the binding signal was 7.32 upbm affinity estimate (log intensity, higher = more binding, comparable within an allelic series).
Turning to GACACCTA, the binding signal with SIX6 [10] is 10.6 upbm affinity estimate (log intensity, higher = more binding, comparable within an allelic series); with SIX6 [11] it was 10.5 upbm affinity estimate (log intensity, higher = more binding, comparable within an allelic series).
As to AATTTATG, the binding signal was 10.1 upbm affinity estimate (log intensity, higher = more binding, comparable within an allelic series) with HOXA2 [1]; 10.7 upbm affinity estimate (log intensity, higher = more binding, comparable within an allelic series) with HOXD13 [15]; 11.9 upbm affinity estimate (log intensity, higher = more binding, comparable within an allelic series) with HOXA2 [3]; 11.6 upbm affinity estimate (log intensity, higher = more binding, comparable within an allelic series) with HOXD13 [16]; 11.5 upbm affinity estimate (log intensity, higher = more binding, comparable within an allelic series) with HOXD13 [17]; 10.9 upbm affinity estimate (log intensity, higher = more binding, comparable within an allelic series) in the assay with HOXA2 [5]. Besides, the binding signal in the assay with HOXA2 [8] is 10.1 upbm affinity estimate (log intensity, higher = more binding, comparable within an allelic series).
With TAACTTGA, the binding signal with HESX1 is 7.21 upbm affinity estimate (log intensity, higher = more binding, comparable within an allelic series).
In the case of ACGACACC, the binding signal in the assay with SIX6 [10] is 10.6 upbm affinity estimate (log intensity, higher = more binding, comparable within an allelic series); with SIX6 [11] it was 10.6 upbm affinity estimate (log intensity, higher = more binding, comparable within an allelic series).
Consider GCTAATCA, for which the binding signal with HOXA2 [1] is 12.5 upbm affinity estimate (log intensity, higher = more binding, comparable within an allelic series); in the assay with MSX2 it was 11 upbm affinity estimate (log intensity, higher = more binding, comparable within an allelic series).
Consider CAGTTAAG, for which the binding signal in the assay with HOXA2 [1] is 9.01 upbm affinity estimate (log intensity, higher = more binding, comparable within an allelic series); with HOXA2 [3], 11.5 upbm affinity estimate (log intensity, higher = more binding, comparable within an allelic series); in the assay with HOXA2 [8] it was 8.89 upbm affinity estimate (log intensity, higher = more binding, comparable within an allelic series).
Regarding AAGGCCCC, the binding signal with HOXA2 [1] was 7.25 upbm affinity estimate (log intensity, higher = more binding, comparable within an allelic series); with HOXA2 [3], 10.3 upbm affinity estimate (log intensity, higher = more binding, comparable within an allelic series); in the assay with HOXA2 [5] it was 10.3 upbm affinity estimate (log intensity, higher = more binding, comparable within an allelic series); in the assay with HOXA2 [8], 7.19 upbm affinity estimate (log intensity, higher = more binding, comparable within an allelic series).
Take AGAATTAT: the binding signal with HOXA2 [1] was 9.79 upbm affinity estimate (log intensity, higher = more binding, comparable within an allelic series); with HOXA2 [3], 11.6 upbm affinity estimate (log intensity, higher = more binding, comparable within an allelic series); in the assay with HOXA2 [5] it was 10.7 upbm affinity estimate (log intensity, higher = more binding, comparable within an allelic series); in the assay with HOXA2 [8] it was 9.68 upbm affinity estimate (log intensity, higher = more binding, comparable within an allelic series).
Turning to ACACTAAT, the binding signal in the assay with HOXA2 [1] was 11.5 upbm affinity estimate (log intensity, higher = more binding, comparable within an allelic series); with HOXA2 [3], 12.6 upbm affinity estimate (log intensity, higher = more binding, comparable within an allelic series); in the assay with HOXA2 [5] it was 10.9 upbm affinity estimate (log intensity, higher = more binding, comparable within an allelic series); with HOXA2 [8], 11.3 upbm affinity estimate (log intensity, higher = more binding, comparable within an allelic series).
Regarding GCTCATTA, the binding signal with HOXA2 [1] was 12.7 upbm affinity estimate (log intensity, higher = more binding, comparable within an allelic series); with HOXA2 [3] it was 13.2 upbm affinity estimate (log intensity, higher = more binding, comparable within an allelic series); in the assay with VAX1 [18], 13.1 upbm affinity estimate (log intensity, higher = more binding, comparable within an allelic series); with VAX1 [19] it was 12.8 upbm affinity estimate (log intensity, higher = more binding, comparable within an allelic series); with HOXA2 [5], 10.5 upbm affinity estimate (log intensity, higher = more binding, comparable within an allelic series); with HOXA2 [8] it was 12.5 upbm affinity estimate (log intensity, higher = more binding, comparable within an allelic series). For the same sequence, the binding signal with VAX1 [20] was 12.7 upbm affinity estimate (log intensity, higher = more binding, comparable within an allelic series).
For AATTGCTC, the binding signal was 10.4 upbm affinity estimate (log intensity, higher = more binding, comparable within an allelic series) in the assay with HOXA2 [1]; 12 upbm affinity estimate (log intensity, higher = more binding, comparable within an allelic series) with HOXA2 [3]; 10.6 upbm affinity estimate (log intensity, higher = more binding, comparable within an allelic series) with HOXA2 [5]; 10.2 upbm affinity estimate (log intensity, higher = more binding, comparable within an allelic series) with HOXA2 [8].
On to CAGCCACG, for which the binding signal with HOXA2 [1] is 7.22 upbm affinity estimate (log intensity, higher = more binding, comparable within an allelic series); in the assay with HOXA2 [3], 10.5 upbm affinity estimate (log intensity, higher = more binding, comparable within an allelic series); in the assay with HOXA2 [5] it was 10.4 upbm affinity estimate (log intensity, higher = more binding, comparable within an allelic series); with HOXA2 [8], 7.24 upbm affinity estimate (log intensity, higher = more binding, comparable within an allelic series).
For the sequence CATTATGG, the binding signal with HOXA2 [1] was 10.5 upbm affinity estimate (log intensity, higher = more binding, comparable within an allelic series); in the assay with HOXA2 [3], 12.3 upbm affinity estimate (log intensity, higher = more binding, comparable within an allelic series); with HOXA2 [5], 10.7 upbm affinity estimate (log intensity, higher = more binding, comparable within an allelic series); with HOXA2 [8] it was 10.9 upbm affinity estimate (log intensity, higher = more binding, comparable within an allelic series).
Take CTGGGGCC: the binding signal with HOXA2 [1] is 7.14 upbm affinity estimate (log intensity, higher = more binding, comparable within an allelic series); in the assay with HOXA2 [3], 10.1 upbm affinity estimate (log intensity, higher = more binding, comparable within an allelic series); in the assay with HOXA2 [5], 10.3 upbm affinity estimate (log intensity, higher = more binding, comparable within an allelic series); with HOXA2 [8], 7.16 upbm affinity estimate (log intensity, higher = more binding, comparable within an allelic series).
With CCACCCCC, the binding signal with HOXA2 [1] was 7.29 upbm affinity estimate (log intensity, higher = more binding, comparable within an allelic series); in the assay with HOXA2 [3], 10.2 upbm affinity estimate (log intensity, higher = more binding, comparable within an allelic series); with HOXA2 [5], 10.4 upbm affinity estimate (log intensity, higher = more binding, comparable within an allelic series); with HOXA2 [8], 6.98 upbm affinity estimate (log intensity, higher = more binding, comparable within an allelic series).
As to GGTAACGA, the binding signal was 9.98 upbm affinity estimate (log intensity, higher = more binding, comparable within an allelic series) with HOXA2 [1]; 12.2 upbm affinity estimate (log intensity, higher = more binding, comparable within an allelic series) with HOXA2 [3]; 10.8 upbm affinity estimate (log intensity, higher = more binding, comparable within an allelic series) in the assay with HOXA2 [5]; 10 upbm affinity estimate (log intensity, higher = more binding, comparable within an allelic series) in the assay with HOXA2 [8].
On to CCCCCGTC, for which the binding signal in the assay with HOXA2 [1] is 7.31 upbm affinity estimate (log intensity, higher = more binding, comparable within an allelic series); in the assay with HOXA2 [3], 10.2 upbm affinity estimate (log intensity, higher = more binding, comparable within an allelic series); with HOXA2 [5], 10.3 upbm affinity estimate (log intensity, higher = more binding, comparable within an allelic series); with HOXA2 [8] it was 7.2 upbm affinity estimate (log intensity, higher = more binding, comparable within an allelic series).
Turning to ACCTCGCC, the binding signal with HOXA2 [1] is 7.06 upbm affinity estimate (log intensity, higher = more binding, comparable within an allelic series); with HOXA2 [3], 10.2 upbm affinity estimate (log intensity, higher = more binding, comparable within an allelic series); with HOXA2 [5], 10.4 upbm affinity estimate (log intensity, higher = more binding, comparable within an allelic series); with HOXA2 [8] it was 6.93 upbm affinity estimate (log intensity, higher = more binding, comparable within an allelic series).
